# Data from PubChem BioAssay AID1159580 (chemical genetic matrix, 2015).
# Hit rate of the full screen: of about 5,500 compounds, about 2,000 (36%) were called active. Inconclusive results (about 18%) are left out. Some of the results follow. Values without a mark were called inactive. No stated cut-off is given here; in the data, active means normalized growth mostly below about 0.91 (no sharp cut-off); inconclusive means no clear call, values can overlap the other calls; inactive means mostly above about 0.92.
# Assay: chemical genetic growth profiling, strain panel (AID 1159580);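 further: tested at 20 µM; growth read once vehicle control cultures reached saturation at 30 °C; 1 = growth at the plate median or of vehicle wells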
# Details: growth OD
structure (smiles),measurement,setting,value
Cc1cc(/C=N/NC(N)=S)c2c(C)ccc(C(C)C)cc1-2,normalized growth,"S. cerevisiae deletion strains, locus YAL013W, strain DEP1, stronger effect = lower value",1.02
same,normalized growth,"S. cerevisiae deletion strains, locus YBR229C, strain ROT2, stronger effect = lower value",1.04
same,normalized growth,"S. cerevisiae deletion strains, locus YCL061C, strain MRC1, stronger effect = lower value",1.02
same,normalized growth,"S. cerevisiae deletion strains, locus YDL101C, strain DUN1, stronger effect = lower value",1.05
same,normalized growth,"S. cerevisiae deletion strains, locus YDL134C, strain PPH21, stronger effect = lower value",1.01
same,normalized growth,"S. cerevisiae deletion strains, locus YDR150W, strain NUM1, stronger effect = lower value",1
same,normalized growth,"S. cerevisiae deletion strains, locus YEL061C, strain CIN8, stronger effect = lower value",1.01
same,normalized growth,"S. cerevisiae deletion strains, locus YGR078C, strain PAC10, stronger effect = lower value",1.01
same,normalized growth,"S. cerevisiae deletion strains, locus YHR030C, strain SLT2, stronger effect = lower value",1.12
same,normalized growth,"S. cerevisiae deletion strains, locus YHR087W, strain rtc3, stronger effect = lower value",1.06
same,normalized growth,"S. cerevisiae deletion strains, locus YJR043C, strain POL32, stronger effect = lower value",1.01
same,normalized growth,"S. cerevisiae deletion strains, locus YJR075W, strain HOC1, stronger effect = lower value",1.02
same,normalized growth,"S. cerevisiae deletion strains, locus YLR039C, strain RIC1, stronger effect = lower value",1.02
same,normalized growth,"S. cerevisiae deletion strains, locus YLR058C, strain SHM2 (second series), stronger effect = lower value",1.03
same,normalized growth,"S. cerevisiae deletion strains, locus YLR085C, strain ARP6, stronger effect = lower value",1.03
same,normalized growth,"S. cerevisiae deletion strains, locus YLR262C, strain YPT6, stronger effect = lower value",1.02
same,normalized growth,"S. cerevisiae deletion strains, locus YML094W, strain GIM5, stronger effect = lower value",1.07
same,normalized growth,"S. cerevisiae deletion strains, locus YMR219W, strain ESC1, stronger effect = lower value",1.03
same,normalized growth,"S. cerevisiae deletion strains, locus YMR263W, strain SAP30, stronger effect = lower value",0.986
same,normalized growth,"S. cerevisiae deletion strains, locus YNL153C, strain GIM3, stronger effect = lower value",1.02
same,normalized growth,"S. cerevisiae deletion strains, locus YNL298W, strain CLA4 (second series), stronger effect = lower value",1.05
same,normalized growth,"S. cerevisiae deletion strains, locus YNL322C, strain KRE1, stronger effect = lower value",1.06 [resistant] (active)
same,normalized growth,"S. cerevisiae deletion strains, locus YNR030W, strain Alg12, stronger effect = lower value",1.08
same,normalized growth,"S. cerevisiae deletion strains, locus YPL055C, strain LGE1, stronger effect = lower value",1.04
same,normalized growth,"S. cerevisiae deletion strains, locus YPL241C, strain CIN2, stronger effect = lower value",1.01
same,normalized growth,"S. cerevisiae deletion strains, locus YPR135W, strain CTF4, stronger effect = lower value",1.17
same,normalized growth,"S. cerevisiae strains, strain wild type, stronger effect = lower value",1.02
